Results from PubChem BioAssay AID1259240 (Keith Lab, Institute of Cancer Science, University of …, 2017).
Values without a mark were called inactive. Activity calls are given as the source filed them. Cut-off read from the data, not from the text of the source: active = fold change mostly below about -2 (no sharp cut-off); inactive = mostly above about -1.8.

Assay: TERT promoter activity modulators, primary screen, cell-based, luciferase reporter, human (AID 1259240)
Settings: A2780 TERT promoter luciferase reporter, 16 h; at 20 µM, fold versus average of vehicle-only wells

First: CN(C)C(=O)c1ccc2c(c1)n(C)c(=O)n2C
Second: CCCc1cc(C(=O)Nc2c(C)n(C)n(-c3ccccc3)c2=O)no1
The fold change of the first is higher: 1.05 for the first, -1.12 for the second.

Compared with `Cc1ccc(-c2n[nH]c3c2C(c2cccc(O)c2)NC3=O)cc1` (stereo not given), `COc1ccc(-c2cc(N3C(=O)Nc4ccccc4N3O)n[nH]2)cc1OC` is higher in fold change: -1.62 for the first, 1.2 for the second.

First: CCOc1cc2c(cc1OCC)C(c1ccc(Br)cc1)CC(=O)N2 (stereo not given)
Second: O=C1CC(c2cc(Br)cs2)c2cc3c(cc2N1)OCO3 (stereo not given)
The fold change of the first is higher: 1.18 for the first, 1.13 for the second.

Going from `CCOC(=O)N1CCN(c2nc3ccccc3n3cnnc23)CC1` to `CC(CC(=O)N1CCN(c2ccc([N+](=O)[O-])cc2)CC1)CC1=NS(=O)(=O)c2ccccc2N1` (stereo not given), the fold change falls from 1.59 to -1.48.

First: CN(CC(=O)NC1CCCc2ccccc21)S(=O)(=O)c1ccc2c(c1)CCC(=O)N2 (stereo not given)
Second: CCN(CC)S(=O)(=O)c1ccc2c(c1)N(CC(=O)NC1CC1)C(=O)CO2
The fold change of the first is higher: 1.18 for the first, -1.73 for the second.

Going from `Cc1cc(NC(=O)CSc2ncnc3ccccc23)no1` to `Cc1c(NC(=O)c2ncn[nH]2)c(=O)n(-c2ccccc2)n1C`, the fold change falls from 1.35 to -1.33.

Going from `CCn1c2ccccc2c2nnc(SCC(=O)Nc3nnc(C(C)C)s3)nc21` to `O=C(CN1C(=O)c2ccccc2C1=O)Nc1nccs1`, the fold change rises from -1.93 to -1.42.

Going from `Cc1cc(C(=O)N2CCC(C)CC2)on1` to `Cc1cc(C(=O)NC2CCCCC2)on1`, the fold change falls from 1.62 to 1.39.

First: CCOc1cccc2cc(S(=O)(=O)c3ccc(C(C)(C)C)cc3)c(=O)oc12
Second: COCCN1C(=O)C(=O)/C(=C(\O)c2ccc(OC)cc2)C12C(=O)N(C)c1ccccc12 (stereo not given)
The fold change of the first is higher: -1.2 for the first, -1.95 for the second.

Compared with `O=C(NCCCN1CCCC1)c1ccc2nc(N3CCOCC3)sc2c1`, `CCc1ccc2nc(NC3=NCN(CCN4CCOCC4)CN3)nc(C)c2c1` is lower in fold change: -1.09 for the first, -1.26 for the second.

Compared with `COc1nnc(-c2ccc(N3CCCCC3)c(N)c2)c2ccccc12`, `Brc1cccc(-c2nc3cnccn3c2NC2CCCCC2)c1` is higher in fold change: -1.98 for the first, -1.11 for the second.

Compared with `COc1ccccc1-c1c(C)nn2c(N(C)CCC#N)cc(C)nc12`, `Cc1nn2c(=O)/c(=C/c3ccc(Cl)c(Cl)c3)sc2nc1=O` is higher in fold change: -1.5 for the first, 1.84 for the second.

First: C=CCN1C(=O)C2(/C(=C(/O)c3ccccc3)C(=O)C(=O)N2CCCN2CCOCC2)c2ccccc21 (stereo not given)
Second: Cc1c(NC(=O)c2cc(C3CC3)on2)c(=O)n(-c2ccccc2)n1C
The fold change of the first is higher: 1.29 for the first, -1.33 for the second.

Going from `CCSC1=NSC2=NC(=O)/C(=C\c3coc4ccccc4c3=O)C(=N)N12` to `O=C1c2cccnc2C(=O)N1CNc1ccccn1`, the fold change falls from 1.16 to -1.26.

First: CC1CCCC(NC(=O)CC(C)(C)CC2=NS(=O)(=O)c3ccccc3N2)C1C (stereo not given)
Second: CCOc1ccc(Oc2nc(NC(C)(C)C)nc(N3CCOCC3)n2)nn1
The fold change of the first is lower: 1.01 for the first, 1.49 for the second.

First: Cc1cc(C)c2c(=O)n(CC(=O)N3CCCC3)sc2n1
Second: COC(=O)c1ccc(C2Oc3c(OC)cccc3C3CC(c4cccs4)=NN32)cc1 (stereo not given)
The fold change of the first is higher: 1.19 for the first, -1.08 for the second.

With `COc1ccccc1-c1nc(-c2ccccn2)no1` the fold change was -2.84 (active).
For `CCOc1nc(-c2ccncc2)nc2ccccc12`, the fold change was -4.22 (active).
For `CCc1ccc(CNc2ccc3c(c2)ncn3C(C)C)cc1`, the fold change was -2.78 (active).
With `CC1CCC(NS(=O)(=O)c2cccc3cccnc23)CC1` (stereo not given) the fold change was -2.05 (active).
In the case of `CCn1c(SCc2nc(-c3ccc(Cl)cc3)no2)nnc1-c1ccco1`, the fold change is reported as -2.86 (active).
With `CC1CCCC(NS(=O)(=O)c2cccc3cccnc23)C1C` (stereo not given) the fold change was -3.72 (active).
For `CCN(CCO)CCNc1cc(N2CCCC(C)C2)c2noc3c2c1C(=O)c1ccccc1-3` (stereo not given), the fold change was -6.87 (active).

For `O=C(O)Cn1c(O)c(C2=c3ccccc3=NC2=O)sc1=S`, the outcome was “inactive”.
